# Laboratory results published in PubChem BioAssay.
# Active and inactive are the calls of the source.
# Columns and labels:
# Albumin (Bos taurus) = Albumin (Bos taurus) (UniProt P02769); assay: bovine serum albumin binders on microarray, profiling panel, artefact control for SMM control protein annotation, biochemical, small-molecule microarray, Alexa647 label, 635/667 nm fluorescence (AID 1118); conditions: BSA-A647 binding, fluorescence 635 nm, higher = more signal;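 note: score merges 667 nm emission intensity and signal-to-noise per printed compound spot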
# [1] = small-molecule microarray binders of probe aXIP, primary screen, biochemical, NeuroSMM set, 635/667 nm fluorescence (AID 1119); conditions: higher = more signal, called active from +8 up or from −8 down;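 note: probe is the protein aXip251-270 applied at 1 µg/mL to compound-printed slides; binding of probe to printed compounds measured as 667 nm fluorescence plus signal to noise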
# [2] = small-molecule binders of probe aNOTCH3, primary screen, biochemical, small-molecule microarray, 635/667 nm fluorescence (AID 1120); conditions: higher = more signal;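 note: probe is a biotin-tagged antibody raised against NOTCH3 rather than NOTCH3 protein; score merges spot fluorescence near 667 nm with spot signal to noise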
# [3] = small-molecule binders of probe aNOTCH2, primary screen, biochemical, small-molecule microarray, 635/667 nm fluorescence (AID 1121); conditions: higher = more signal;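 note: score merges feature fluorescence read at 667 nm with its signal to noise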
# [4] = target: Carbonic anhydrase 2 (Homo sapiens) (UniProt P00918); assay: CAII small-molecule binders, profiling panel, biochemical, small-molecule microarray, Alexa647-labelled CAII (AID 1122); conditions: CAII-A647 binding fluorescence, higher = more signal
# [5] = COS7 lysate on small-molecule microarray, probe aHis, 635 nm (AID 1123); conditions: COS7 cell lysate, fluorescence, higher = more signal;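 note: z-score combines 667nm fluorescence intensity with signal-to-noise per printed compound spot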
# [6] = compound binding in COS7 lysate, probe aLAP1, primary screen, cell lysate, small-molecule microarray (AID 1124); conditions: probe aLAP1, fluorescence, higher = more signal;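 note: lysate comes from COS7 cells expressing LAP1 and is applied at 0.3 µg/mL; score merges spot fluorescence near 667 nm with signal-to-noise over triplicate slides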
# Sam68 (KHDRBS1) = assay: Sam68 small-molecule binders, primary screen, biochemical, small-molecule microarray, 635 nm fluorescence (AID 1125); conditions: small-molecule microarray binding, higher = more signal;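 note: score merges 667 nm channel intensity with signal to noise over triplicate slides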
# [7] = tested on: Chordin-like protein 2 (CHRDL2); assay: CHRDL2 small-molecule binders, primary screen, biochemical, small-molecule microarray, 635 nm fluorescence (AID 1126); conditions: small-molecule microarray binding, fluorescence 635 nm; higher = more signal;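 note: printed compound slides probed with Chrdl2 protein at 4 µg/mL for 1 h at 4 C; score merges 667 nm emission intensity with signal to noise over three replicate slides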
# [8] = target: Concanavalin-A (Canavalia ensiformis) (UniProt P02866); assay: ConA small-molecule binders, primary screen, artefact control for SMM control protein annotation, biochemical, small-molecule microarray, Alexa647 label, 635 nm (AID 1127); conditions: ConA-A647 binding fluorescence, higher = more signal;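 note: z combines 667 nm emission intensity with signal-to-noise across three replicate slides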
# [9] = anti-His antibody binders, primary screen, artefact control for SMM control protein annotation, biochemical, small-molecule microarray, 635 nm fluorescence (AID 1128); conditions: anti-His Alexa647 antibody binding, higher = more signal;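 note: score merges feature fluorescence with signal-to-noise for each printed compound spot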
# [10] = tested on: Human papillomavirus type 1a E7 protein (residues 1-88); assay: HPV1a E7 small-molecule binders, primary screen, biochemical, small-molecule microarray, residues 1-88, 635 nm (AID 1129); conditions: small-molecule microarray binding, fluorescence 635 nm; higher = more signal
# [11] = target: Focal adhesion kinase 1 (Homo sapiens) (UniProt Q05397); assay: small-molecule microarray binders of FAK, primary screen, biochemical, 635/667 nm fluorescence, BSA, DTT (AID 1130); conditions: PTK2 binding, 635 nm fluorescence, higher = more signal;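 note: composite of spot emission at 667 nm and signal to noise over triplicate slides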
# [12] = tested on: Fibrinogen (Alexa647-labelled); assay: fibrinogen binders on compound microarrays, profiling panel, artefact control for SMM control-protein annotation, biochemical, small-molecule microarray, 635/667 nm fluorescence (AID 1131); conditions: fibrinogen-A647 binding fluorescence, higher = more signal;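 note: z-score merges 667 nm fluorescence with per-spot signal-to-noise over triplicate slides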
# [13] = target: Follistatin (Homo sapiens) (UniProt P19883); assay: follistatin binders on small-molecule microarrays, primary screen, biochemical, small-molecule microarray, 635/667 nm fluorescence (AID 1132); conditions: FST binding, 635 nm fluorescence, higher = more signal
# [14] = target: Fibroblast growth factor 2 (Homo sapiens) (UniProt P09038); assay: FGF2 binders on small-molecule microarrays, primary screen, biochemical, small-molecule microarray, 635/667 nm fluorescence (AID 1133); conditions: small-molecule microarray binding, FGF2, fluorescence 635/667; higher = more signal
# [15] = mitochondrial membrane potential change in A549 cells, profiling panel, cell-based, JC-1 fluorescence, basal, 24 h, 100 nL (AID 1138); conditions: higher = more signal;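 note: A549 lung adenocarcinoma cells under basal conditions with no added stimulus; test concentration not given here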
# Lefty1 = Lefty1 binders on small-molecule microarrays, primary screen, biochemical, small-molecule microarray, 635/667 nm fluorescence (AID 1139); conditions: small-molecule microarray binding, fluorescence 635/667; higher = more signal
# [16] = tested on: wheat germ agglutinin (Triticum aestivum), Alexa647-labelled; assay: wheat germ agglutinin binders on compound microarrays, profiling panel, artefact control for SMM control-protein annotation, biochemical, small-molecule microarray, 635/667 nm fluorescence (AID 1140); conditions: WGA-A647 binding, 635 nm fluorescence, higher = more signal;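 note: score merges 667 nm feature emission with signal to noise over triplicate slides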
# [17] = target: Luciferin 4-monooxygenase (Photinus pyralis) (UniProt P08659); assay: firefly luciferase enzyme inhibitors, primary screen, biochemical, luminescence, purified enzyme, 2006 set (AID 1141); conditions: SteadyGlo luminescence, 30 min, higher = more signal, called active from +8 up or from −8 down;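 note: cell-free assay with purified firefly luciferase at 100 ng per well in PBS; test concentration not given here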
# Luciferin 4-monooxygenase (Photinus pyralis), sequence (P08659 whole entry, looked up): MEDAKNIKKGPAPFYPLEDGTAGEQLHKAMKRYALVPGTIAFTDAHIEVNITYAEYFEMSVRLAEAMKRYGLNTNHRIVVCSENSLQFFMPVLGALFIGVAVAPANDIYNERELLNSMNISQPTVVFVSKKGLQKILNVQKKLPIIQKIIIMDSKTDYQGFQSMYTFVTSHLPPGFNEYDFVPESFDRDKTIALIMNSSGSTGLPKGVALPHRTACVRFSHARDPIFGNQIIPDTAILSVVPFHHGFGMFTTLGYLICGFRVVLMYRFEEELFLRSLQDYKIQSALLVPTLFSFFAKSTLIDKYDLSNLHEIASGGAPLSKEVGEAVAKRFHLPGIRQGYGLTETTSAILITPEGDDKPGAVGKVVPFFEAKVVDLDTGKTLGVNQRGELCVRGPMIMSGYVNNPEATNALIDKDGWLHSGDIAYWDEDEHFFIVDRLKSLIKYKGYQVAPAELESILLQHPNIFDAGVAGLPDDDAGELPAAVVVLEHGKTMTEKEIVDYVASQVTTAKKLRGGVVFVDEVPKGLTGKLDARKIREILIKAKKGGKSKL
# Fibroblast growth factor 2 (Homo sapiens), sequence (P09038 whole entry, looked up): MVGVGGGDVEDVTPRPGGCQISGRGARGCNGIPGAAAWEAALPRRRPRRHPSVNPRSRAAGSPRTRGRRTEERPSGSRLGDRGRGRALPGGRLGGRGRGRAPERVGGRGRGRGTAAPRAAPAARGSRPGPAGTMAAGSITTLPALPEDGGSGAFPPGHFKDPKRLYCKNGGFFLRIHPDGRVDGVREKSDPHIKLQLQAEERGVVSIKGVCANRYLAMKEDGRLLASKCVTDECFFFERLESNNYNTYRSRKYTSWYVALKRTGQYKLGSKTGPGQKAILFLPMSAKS
# Follistatin (Homo sapiens), sequence (P19883 whole entry, looked up): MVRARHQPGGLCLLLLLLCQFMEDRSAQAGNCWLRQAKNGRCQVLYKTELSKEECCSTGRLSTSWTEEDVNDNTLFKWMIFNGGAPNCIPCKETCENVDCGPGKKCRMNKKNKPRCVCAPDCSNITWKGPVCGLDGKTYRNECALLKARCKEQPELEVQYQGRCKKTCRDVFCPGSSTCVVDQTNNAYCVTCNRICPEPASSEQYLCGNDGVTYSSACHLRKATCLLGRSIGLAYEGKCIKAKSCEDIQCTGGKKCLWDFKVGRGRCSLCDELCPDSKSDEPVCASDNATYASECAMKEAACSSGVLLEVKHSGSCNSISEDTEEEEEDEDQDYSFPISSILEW
# Focal adhesion kinase 1 (Homo sapiens), sequence (Q05397 whole entry, looked up): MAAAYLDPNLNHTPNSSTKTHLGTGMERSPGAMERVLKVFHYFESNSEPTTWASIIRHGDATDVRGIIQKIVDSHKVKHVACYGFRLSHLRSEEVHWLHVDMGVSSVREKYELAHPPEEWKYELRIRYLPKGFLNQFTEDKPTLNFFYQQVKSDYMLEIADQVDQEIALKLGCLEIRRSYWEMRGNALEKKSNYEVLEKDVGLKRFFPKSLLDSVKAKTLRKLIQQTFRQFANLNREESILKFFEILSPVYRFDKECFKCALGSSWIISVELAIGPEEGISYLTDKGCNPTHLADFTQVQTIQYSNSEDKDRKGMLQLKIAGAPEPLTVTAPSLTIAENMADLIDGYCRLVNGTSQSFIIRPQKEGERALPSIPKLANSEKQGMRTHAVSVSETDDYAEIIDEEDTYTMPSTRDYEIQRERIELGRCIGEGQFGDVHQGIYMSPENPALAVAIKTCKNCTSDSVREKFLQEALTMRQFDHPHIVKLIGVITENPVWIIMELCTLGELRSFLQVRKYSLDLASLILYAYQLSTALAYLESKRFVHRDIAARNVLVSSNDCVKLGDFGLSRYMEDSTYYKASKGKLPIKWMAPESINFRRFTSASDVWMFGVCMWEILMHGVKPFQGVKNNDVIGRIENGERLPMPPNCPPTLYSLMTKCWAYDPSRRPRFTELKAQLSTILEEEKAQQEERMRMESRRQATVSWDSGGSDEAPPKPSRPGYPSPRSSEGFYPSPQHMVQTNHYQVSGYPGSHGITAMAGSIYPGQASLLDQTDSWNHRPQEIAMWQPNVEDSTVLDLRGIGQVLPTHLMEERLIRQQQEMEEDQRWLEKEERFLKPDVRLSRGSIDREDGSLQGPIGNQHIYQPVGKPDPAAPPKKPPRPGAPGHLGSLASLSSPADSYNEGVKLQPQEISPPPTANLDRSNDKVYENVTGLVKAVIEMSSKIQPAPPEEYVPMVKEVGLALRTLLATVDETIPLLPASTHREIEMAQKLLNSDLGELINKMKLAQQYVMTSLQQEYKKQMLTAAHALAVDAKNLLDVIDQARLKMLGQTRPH
# Concanavalin-A (Canavalia ensiformis), sequence (P02866 whole entry, looked up): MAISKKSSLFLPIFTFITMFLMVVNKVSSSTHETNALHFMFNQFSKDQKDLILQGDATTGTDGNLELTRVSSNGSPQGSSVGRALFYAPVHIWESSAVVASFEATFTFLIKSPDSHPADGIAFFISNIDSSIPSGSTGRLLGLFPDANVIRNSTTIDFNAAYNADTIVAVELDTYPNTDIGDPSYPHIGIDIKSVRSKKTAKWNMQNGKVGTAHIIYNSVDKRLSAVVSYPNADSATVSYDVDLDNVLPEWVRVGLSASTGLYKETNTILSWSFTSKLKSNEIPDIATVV
# Albumin (Bos taurus), sequence (P02769 whole entry, looked up): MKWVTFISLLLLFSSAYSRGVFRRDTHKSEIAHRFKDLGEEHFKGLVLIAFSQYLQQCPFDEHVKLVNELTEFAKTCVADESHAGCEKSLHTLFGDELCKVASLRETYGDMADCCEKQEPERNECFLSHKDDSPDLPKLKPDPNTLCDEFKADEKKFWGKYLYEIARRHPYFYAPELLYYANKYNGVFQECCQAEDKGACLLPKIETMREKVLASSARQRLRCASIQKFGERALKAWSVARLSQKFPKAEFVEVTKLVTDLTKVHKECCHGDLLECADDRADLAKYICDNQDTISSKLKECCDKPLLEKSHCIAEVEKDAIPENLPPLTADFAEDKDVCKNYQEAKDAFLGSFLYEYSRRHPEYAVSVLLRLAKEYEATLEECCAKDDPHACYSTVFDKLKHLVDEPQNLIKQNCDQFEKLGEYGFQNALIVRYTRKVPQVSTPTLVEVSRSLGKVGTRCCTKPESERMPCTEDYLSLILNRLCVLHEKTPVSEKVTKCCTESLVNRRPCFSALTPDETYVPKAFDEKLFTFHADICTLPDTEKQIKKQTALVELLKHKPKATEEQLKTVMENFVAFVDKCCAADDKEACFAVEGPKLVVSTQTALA
Compound,composite z-score (Albumin (Bos taurus)),composite Z-score [1],composite z-score [2],composite z-score [3],composite z-score [4],composite z-score [5],composite z-score [6],composite z-score (Sam68 (KHDRBS1)),composite z-score [7],composite z-score [8],composite z-score [9],composite z-score [10],composite z-score [11],composite z-score [12],composite z-score [13],composite z-score [14],z-score [15],composite z-score (Lefty1),composite z-score [16],z-score [17]
C/C(=N\O)C(=O)NCCCCCNC(=O)OCc1ccccc1,0.487,0.179 (inactive),0.0066,-0.0942,0.355,0.332,0.199,0.639,0.367,0.818,0.443,0.783,0.317,0.825,0.7,0.545,2.02,0.93,0.3,-1.72 (inactive)
CCCC=C(CCC)[C@@H](NS(=O)(=O)c1ccc(-c2ccccc2)cc1)c1ccc(C(=O)OC)cc1,-0.0722,-0.682 (inactive),-0.0846,-0.0651,-0.291,0.257,0.515,-0.829,-0.705,0.115,0.5,-0.997,-0.15,-0.285,-0.407,-0.624,-2.58,-0.707,-0.153,1.67 (inactive)
C=CCN1C(=O)[C@@]2(O[C@@H](CCn3cc([C@H](O)c4ccccc4)nn3)[C@H]([Si](C)(C)c3ccc(OC)cc3)[C@H]2C)c2cc(N3CCOC3=O)ccc21,0.0865,0.146 (inactive),-0.0932,-0.0666,0.614,1.02,0.0741,1.11,-0.0548,-0.559,1.34,1.16,0.533,-0.285,0.0302,0.0085,0.899,-0.192,-0.605,-0.731 (inactive)
CCCC=C(CCC)[C@@H](NC(=O)c1ccc(C(F)(F)F)cc1)c1ccccc1,-0.0332,0.0895 (inactive),0.191,-0.0007,0.104,1.29,-0.805,0.989,-0.815,0.483,0.81,0.788,0.0363,0.0538,0.0643,-0.764,-2.54,0.0969,0.352,1.2 (inactive)
COC(=O)[C@@]1(Cc2ccc(OC)cc2)[C@H]2c3cc(C(=O)N(C)C)n(CCc4ccc(OC)c(Br)c4)c3C[C@H]2CN1C(=O)c1ccccc1,1.11,-0.665 (inactive),0.831,0.395,0.718,2.9,0.482,1.29,-1.11,1.2,2.28,1.23,2.29,0.891,0.85,-0.763,0.37,-0.545,1.37,0.253 (inactive)
COc1ccc(NN2C(C(O)c3cc(OC)c(OC)c(OC)c3)C=CC3C(=O)N(C4CCCCC4)C(=O)C32)cc1 (stereo not given),1.02,0.487 (inactive),0.831,0.531,0.211,2.42,0.754,1.3,-1.2,1.1,0.717,1.21,1.06,0.965,0.412,-0.418,0.469,0.133,1.22,0.582 (inactive)
CC(C)N1CC=CC23O[C@@H]4/C=C\CCCOC(=O)C4[C@H]2C(=O)N(CCO)[C@@H]3C1=O (stereo not given in full),0.767,1.95 (inactive),-0.0918,-0.0874,0.893,0.572,1.43,0.534,-1.4,0.329,-0.548,-0.328,0.339,-0.508,-0.544,-0.635,1.77,0.225,-0.505,-1.68 (inactive)
CO[C@H]1COC(=O)[C@@H](C)NC(=O)CC=C[C@@H](C)[C@H](OC)COC(=O)CC=C[C@@H]1C,-0.731,1.16 (inactive),-0.0679,-0.201,-0.576,-0.724,-0.517,0.32,1.46,-1.28,-0.31,-1.46,0.223,-1.07,1.34,1.63,2.3,1.66,-1.16,-1.38 (inactive)
CC1CC/C=C\[C@H]2OC34C=CCN(Cn5nnc6ccccc65)C(=O)[C@H]3N(C(C)CO)C(=O)[C@@H]4C2C(=O)O1 (stereo not given in full),-0.178,-0.105 (inactive),-0.1,-0.189,0.797,-0.0502,0.0114,-0.579,-0.764,-0.309,0.52,-1.01,-0.305,-0.559,-0.491,-1.01,0.417,-0.328,-0.462,-0.223 (inactive)
CO[C@H]1COC(=O)[C@@H](Cc2ccccc2)NC(=O)[C@@H](C)COC(=O)CC=C[C@@H]1C,-1.03,-0.179 (inactive),-0.095,-0.14,-0.498,-0.875,-0.422,-0.0602,1.24,-0.773,-0.28,-0.0865,-0.112,-0.277,1.24,1.01,1.3,1.01,-0.744,-1.16 (inactive)
